{
  "source": "PubChem BioAssay AID2283145",
  "about": "(EPA ToxCast)",
  "note": "Inconclusive results are not listed. The source made the active and inactive calls. Rule for the calls: active = hit-call score of the fitted dose curve at least 0.9, where 1 is the maximum; inconclusive = response in the unintended direction; inactive = score below 0.9.",
  "data": [
    {"biological_target": "human Cyclin-Dependent Kinase 6 (CDK6), CDK6 (gene 1021) (UniProt Q00534)", "sequence (Q00534 whole entry, looked up)": "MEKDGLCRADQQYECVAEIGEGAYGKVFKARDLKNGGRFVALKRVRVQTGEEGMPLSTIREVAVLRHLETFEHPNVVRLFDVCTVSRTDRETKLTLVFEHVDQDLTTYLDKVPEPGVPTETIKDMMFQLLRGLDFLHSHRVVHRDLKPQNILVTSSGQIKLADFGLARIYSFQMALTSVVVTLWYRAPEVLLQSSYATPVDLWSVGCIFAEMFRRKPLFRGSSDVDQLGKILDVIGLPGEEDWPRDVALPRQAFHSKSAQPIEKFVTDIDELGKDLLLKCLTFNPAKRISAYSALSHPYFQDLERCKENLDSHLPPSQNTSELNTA", "test": "NVS_ENZ_hCDK6: NovaScreen (NVS) Enzymatic Assay for human Cyclin-Dependent Kinase 6 (CDK6)", "method": "NVS_ENZ_hCDK6 is a biochemical, single-readout assay that uses extracted gene-proteins in a cell-free assay. Measurements were taken 1 hour after chemical dosing in a 384-well plate.NVS_ENZ_hCDK6 is one of one assay component(s) measured or calculated from the NVS_ENZ_hCDK6 assay. It is designed to make measurements of enzyme activity, a form of enzyme reporter, as detected with fluorescence intensity signals by Fluorescence and electrophoretic mobility shift technology.Data from the assay component NVS_ENZ_hCDK6 was analyzed into 1 assay endpoint. This assay endpoint, NVS_ENZ_hCDK6, was analyzed in the positive analysis fitting direction relative to DMSO as the negative control and baseline of activity. Using a type of enzyme reporter, loss-of-signal activity can be used to understand changes in the enzymatic activity as they relate to the gene CDK6. Furthermore, this assay endpoint can be referred to as a primary readout, because this assay has produced multiple assay endpoints where this one serves a enzymatic activity function. To generalize the intended target to other relatable targets, this assay endpoint is annotated to the kinase intended target family, where the subfamily is serine/threonine kinase.\nBinding assays used specific radioligands (tritiated, iodinated) with non-radioactive competitive displacement ligands in agonist or antagonist protocols (as indicated) and various reference compounds and inhibitors to titrate specific binding to receptors and transporters. Most enzyme assays (CYPs, kinases, phosphatases, proteases, HDACs) used recombinant protein and specific substrates (fluorescence mostly, some colorimetric and radioactive) and inhibitors, followed by a biochemical separation of substrate and product. All assays for the biochemical HTS were initially run in duplicate at a single concentration (10 uM for CYP450 assays and 25 uM for all others). […] Each assay was run with positive and negative controls, and concurrent controls on every plate. The follow-up (secondary) screen tested active chemical-pairs in concentration series, as well as a few additional assays not tested in the primary screen, some selected negative inactives, and several cases re-run in the concentration series for confirmatory purposes.", "values": [
      {"smiles": "S=C([S-])NCCNC(=S)[S-].[Mn+2]", "AC50": "10.5 µM (active)"},
      {"smiles": "CN(C)[C@@H]1C(=O)C(C(N)=O)=C(O)[C@@]2(O)C(=O)C3=C(O)c4c(O)cccc4[C@@](C)(O)[C@H]3[C@H](O)[C@@H]12", "AC50": "23.1 µM (active)"},
      {"smiles": "Nc1c(Cl)c(Cl)nc(C(=O)O)c1Cl", "outcome": "inactive"},
      {"smiles": "S=C(S)NCCNC(=S)S.[Mn+2].[S-]C([S-])=NCCN=C([S-])[S-].[Zn+2]", "AC50": "9.65 µM (active)"}
    ]}
  ]
}
